Several values for one entry are separate records, joined by “and”; a condition that tells them apart may be missing. Equal values may be shown once. Results filed as inconclusive are left out. Activity calls are given as the source filed them. Unless noted, calls follow the shape of the full dose curve.

The target in experiment [1] is Bile acid receptor (Homo sapiens) (UniProt Q96RI1). As to the kind of experiment: qHTS assay for small molecule antagonists of farnesoid X receptor signaling (AID 588526). Also: potency is read from the fitted curve at half-maximal effect. The method in brief: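 Beta-lactamase reporter antagonist mode: HEK293T FXR-UAS-bla cells, titrated compound, CDCA stimulation, 16 h 37 C, CCF4 dye 2 h RT. Data normalized to CDCA 50 uM and DMSO; Hill-fit IC50.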

For experiment [2] the target is unchanged. As to the kind of experiment: qHTS assay for small molecule agonists of farnesoid X receptor signaling (AID 588527).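 Also: series mostly up to about 77 µM; 0% = vehicle basal and 100% = reference agonist.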 The conditions noted are these: HEK293T FXR-UAS-bla, beta-lactamase ratio, 16 h; activation: stronger effect = higher value. The method in brief:
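Read-out: beta-lactamase reporter fluorescence with CCF4 substrate in GeneBLAzer FXR-UAS-bla HEK293T cells, after 16 h compound exposure at 37 C. Response scaled between DMSO basal (0%) and chenodeoxycholic acid at 100 uM (100%).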

In experiment [3] the target is Glucocorticoid receptor (Homo sapiens) (UniProt P04150). The experiment can be described thus: qHTS assay for small molecule antagonists of glucocorticoid receptor signaling (AID 588533; active = well fitted inhibition curve with a large enough effect in the signal ratio, with a control signal flat, not every such curve was filed as active; the % refers to the signal ratio;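 also: cells stimulated with 2 nM dexamethasone as agonist; % is scaled to controls: 0 for no effect and ±100 for the full control effect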). The method in brief:
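Antagonist-mode qHTS: compound titrations added to GRE-bla HeLa cells, then dexamethasone 2 nM final; 18 h, 37 C. CCF4 FRET fluorescence normalized to dexamethasone and DMSO; IC50 from Hill fit.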

A short description of experiment [4]: qHTS assay for small molecule antagonists of peroxisome proliferator-activated receptor delta signaling (AID 588535; active = well fitted inhibition curve with a large enough effect in the signal ratio, with a control signal flat, not every such curve was filed as active; the % refers to the signal ratio;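 as to max response: cells co-treated with a PPAR-delta agonist as stimulator during compound exposure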). To be noted: HEK293T PPARd-UAS-bla, beta-lactamase FRET ratio, 18 h; 460 nm channel. In short, it runs like this:
(§1)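 HEK293T PPAR-delta-UAS-bla cells, 4000/well, 2% charcoal/dextran FBS; 5 h 37 C; cpd titration; 18 h 37 C; CCF4 2 h RT; FI 460/530 nm; Hill fit → IC50, efficacy.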

The target in experiment [5] is Peroxisome proliferator-activated receptor delta (Homo sapiens) (UniProt Q03181). The experiment is described as above. In short, it runs like this:
as §1

A short description of experiment [6]: qHTS assay for small molecule agonists of the antioxidant response element (ARE) signaling pathway (AID 651741; active = well fitted activation curve with a large enough effect in the signal ratio; the % refers to the signal ratio; also: potency is read from the fitted curve at half-maximal effect; as to activation: % of control where 0% means no effect). In short, it runs like this: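 Quantitative HTS in HepG2 cells stably expressing an ARE-beta-lactamase reporter; 16 h compound exposure at 37 C, followed by 2 h room-temperature incubation with LiveBLAzer B/G FRET substrate and fluorescence measurement.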

A short description of experiment [7]: qHTS assay for small molecule activators of the nuclear factor-kappa B (NF-kB) signaling pathway (AID 651749; active = well fitted activation curve with a large enough effect in the signal ratio; the % refers to the signal ratio; also: series mostly up to about 77 µM; % of control where 0% means no effect). To be noted: NF-kB-bla ME-180 cells, beta-lactamase FRET ratio, 16 h; activation: stronger effect = higher value. In short, it runs like this:
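Readout: beta-lactamase reporter driven by an NF-kB response element, detected fluorescently as loss of FRET. Cells were the ME-180 line, treated 16 hr at 37C with pin-transferred compound.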

The nature of experiment [8]: qHTS assay for small molecule activators of the human pregnane X receptor (PXR) signaling pathway (AID 720659; call rule not given here; also: 0% is about no effect).
Experiment [9] deals with Glucocorticoid receptor (Homo sapiens) (UniProt P04150). The experiment can be described thus: qHTS assay for small molecule agonists of glucocorticoid receptor signaling (AID 588532; active = well fitted curve in the direction sought with a large enough effect in the signal ratio, with a control signal flat; the % refers to the signal ratio;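 also: 100% = dexamethasone at 0.1 µM and 0% = DMSO only wells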). The conditions noted are these: HeLa MMTV-bla, beta-lactamase ratio, agonist, 18 h; activation: stronger effect = higher value, percent of dexamethasone control, DMSO zero. The method in brief: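 Quantitative HTS using CellSensor MMTV-bla HeLa cells in charcoal/dextran-treated serum; compounds tested up to 92 uM. After 18 h at 37 C, CCF4 dye reported reporter induction.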

For experiment [10], the target named is Vitamin D3 receptor (Homo sapiens) (UniProt P11473). The experiment can be described thus: qHTS assay for small molecule agonists of vitamin D receptor signaling (AID 588543).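 Also: 0% = DMSO basal and 100% = reference agonist control.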 The method in brief:
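VDR-UAS-bla HEK293T cells, 2000/well, 2% charcoal-stripped FBS; compound titration 16 h at 37 C; CCF4 beta-lactamase ratio read. Normalized to 50 nM 1-alpha,25-dihydroxyvitamin D3 (100%) and DMSO; Hill fit gives EC50, efficacy.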

The target in experiment [11] is Cytochrome P450 3A4 (Homo sapiens) (UniProt P08684). As to the kind of experiment: qHTS Assay for Inhibitors and Substrates of Cytochrome P450 3A4 (AID 884; active = well fitted curve in the direction sought with a large enough effect; an effect the other way counts as inactive or inconclusive; also: potency is read from the fitted curve at half-maximal effect; nearly all actives have a fitted effect of over 50% in size). In short, it runs like this: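 20 nM human CYP3A4 with 25 uM Luciferin-PPXE (at KM) in 200 mM KPO4, preincubated 10 min with compound; NADPH regeneration started a 60 min RT reaction. Luciferin detected by luminescence, normalized to 57 uM ketoconazole as full inhibition.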

Experiment [12] has the same target. As to the kind of experiment: qHTS Assay for Activators of Cytochrome P450 3A4 (AID 885; active = well fitted curve in the direction sought with a large enough effect; an effect the other way counts as inactive or inconclusive; also: nearly all actives have a fitted effect of over 65% in size). In short, it runs like this:
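Steps: enzyme/substrate mix dispensed; compound added, 10 min RT; NADPH regeneration solution added, 60 min RT; luciferin detection buffer stops reaction; 20 min later luminescence measured.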

Experiment [13] in a line: Cell Viability - LYMP2-001 (AID 921; active = well fitted curve in the direction sought with a large enough effect; an effect the other way counts as inactive or inconclusive; also: potency is read from the fitted curve at half-maximal effect; nearly all actives have a fitted effect of over 70% in size). The method in brief: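 Human lymphoblastoid LYMP2-001 cells, 2500 per well, in complete medium, treated 24 h at 37 C. Viability from cellular ATP by CellTiter-Glo luminescence; AC50 from Hill-equation fits of qHTS concentration-response.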
Experiment [14] can be described thus: MultiTox-Fluor Cytotoxicity Assay - LYMP1-002 - Live Cells (AID 955; active = well fitted curve in the direction sought with a large enough effect; an effect the other way counts as inactive or inconclusive;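 also: potency is read from the fitted curve at half-maximal effect; cells exposed to compound for 16 hours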). The method in brief: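 Read-out is live-cell protease activity (cell-permeant GF-AFC substrate, fluorescence Ex/Em=405/510), where a decrease indicates acute toxicity. Human lymphoblastoid cells were treated 16 hours at 37 C in a concentration series, and AC50 values came from standard Hill modelling.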

A short description of experiment [15]: MultiTox-Fluor Cytotoxicity Assay - LYMP1-002 - Dead Cells (AID 960; active = well fitted curve in the direction sought with a large enough effect; an effect the other way counts as inactive or inconclusive; also: potency is read from the fitted curve at half-maximal effect; nearly all actives have a fitted effect of over 60% in size). In short, it runs like this: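 LYMP1-002 cells 2500/well; 5 hr 37 C pre-incubation; compound 16 hr 37 C; MultiTox-Fluor reagent 60 min RT; dead-cell fluor Ex/Em 485/520. Norm. to DMSO (0%) vs 15 uM tetraoctylammonium bromide (100%); Hill AC50.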
A short description of experiment [16]: MultiTox-Fluor Cytotoxicity Assay - LYMP1-003 - Dead Cells (AID 961; active = well fitted curve in the direction sought with a large enough effect; an effect the other way counts as inactive or inconclusive; also: potency is read from the fitted curve at half-maximal effect; nearly all actives have a fitted effect of over 70% in size). The method in brief: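 LYMP1-003 lymphoblastoid, 2500 cells/well, 5 hr settle then 16 hr cpd at 37 C; MultiTox-Fluor reagent 60 min RT; Ex/Em 485/520 dead-cell signal; norm. DMSO = 0%, 15 uM tetraoctylammonium bromide = 100%; Hill AC50.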
Experiment [17] can be described thus: Cell Viability - LYMP2-003 (AID 965; active = well fitted curve in the direction sought with a large enough effect; an effect the other way counts as inactive or inconclusive;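 also: potency is read from the fitted curve at half-maximal effect; cells exposed to compounds for 24 h before reading; nearly all actives have a fitted effect of over 50% in size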). The method in brief: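 Human lymphoblastoid LYMP2-003 cells, 2500/well, exposed to compounds for 24 h at 37 C in complete medium. Viability read as intracellular ATP by CellTiter-Glo luminescence; AC50 from Hill-equation fits of qHTS concentration-response data.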
A short description of experiment [18]: Cell Viability - LYMP2-011 (AID 969; active = well fitted curve in the direction sought with a large enough effect; an effect the other way counts as inactive or inconclusive; also: potency is read from the fitted curve at half-maximal effect; nearly all actives have a fitted effect of over 60% in size). In short, it runs like this: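 2500 cells/well, 5 hr 37 C; compound added, 24 hr 37 C; CellTiter-Glo 30 min RT; luminescence. qHTS concentration-response, Hill-equation AC50. Tetraoctylammonium bromide positive control.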
In experiment [19] the target is Androgen receptor (Homo sapiens) (UniProt P10275). The experiment can be described thus: qHTS assay for small molecule agonists of androgen receptor signaling (AID 588515; active = well fitted curve in the direction sought with a large enough effect in the signal ratio, with a control signal flat; the % refers to the signal ratio; also: % is scaled to controls: 0 for no effect and ±100 for the full control effect). To be noted: AR-UAS-bla HEK293, beta-lactamase ratio, agonist 16 h; stronger effect = higher value. In short, it runs like this: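 EC50 and efficacy came from Hill fits of titrations (up to 92 uM) normalized to 30 nM R1881 as 100% and DMSO as 0%. Compound exposure was 16 h at 37 C on AR-UAS-bla HEK293 cells, with a 405/460/530 nm CCF4 fluorescence read.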

Experiment [20] has the same target. The experiment can be described thus: qHTS assay for small molecule antagonists of androgen receptor signaling (AID 588516; active = well fitted curve in the direction sought with a large enough effect in the signal ratio, with a control signal flat, not every such curve was filed as active; the % refers to the signal ratio; also: % is scaled to controls: 0 for no effect and ±100 for the full control effect). In short, it runs like this:
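AR-UAS-bla GripTite HEK 293 cells (2000/well) treated with compound titrations plus 10 nM R1881 for 16 h at 37C. Beta-lactamase read by CCF4 FRET (460/530 nm); IC50 from Hill fits, normalized to R1881 and DMSO control wells.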

Chain of Glucocorticoid receptor (Homo sapiens) (P04150 whole entry, looked up): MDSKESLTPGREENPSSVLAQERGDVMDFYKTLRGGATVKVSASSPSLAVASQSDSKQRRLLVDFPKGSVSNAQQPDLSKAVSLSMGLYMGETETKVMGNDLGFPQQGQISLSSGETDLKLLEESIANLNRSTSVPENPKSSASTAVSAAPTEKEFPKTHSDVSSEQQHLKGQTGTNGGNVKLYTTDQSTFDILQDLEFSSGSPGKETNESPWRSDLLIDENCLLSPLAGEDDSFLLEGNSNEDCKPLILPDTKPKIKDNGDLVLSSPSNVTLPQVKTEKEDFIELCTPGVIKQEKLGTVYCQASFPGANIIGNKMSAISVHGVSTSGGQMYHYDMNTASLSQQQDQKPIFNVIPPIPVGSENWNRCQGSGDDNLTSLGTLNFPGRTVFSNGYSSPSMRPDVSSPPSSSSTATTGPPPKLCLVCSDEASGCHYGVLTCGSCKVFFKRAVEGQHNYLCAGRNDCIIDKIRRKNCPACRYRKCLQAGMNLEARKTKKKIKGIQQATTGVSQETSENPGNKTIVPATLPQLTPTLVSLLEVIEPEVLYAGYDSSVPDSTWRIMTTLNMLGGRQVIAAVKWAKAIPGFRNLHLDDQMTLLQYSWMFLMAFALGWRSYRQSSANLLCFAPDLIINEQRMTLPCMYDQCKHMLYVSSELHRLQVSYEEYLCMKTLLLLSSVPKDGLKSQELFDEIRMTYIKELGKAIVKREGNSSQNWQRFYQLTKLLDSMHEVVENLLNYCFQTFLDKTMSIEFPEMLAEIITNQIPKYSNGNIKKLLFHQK
Chain of Vitamin D3 receptor (Homo sapiens) (P11473 whole entry, looked up): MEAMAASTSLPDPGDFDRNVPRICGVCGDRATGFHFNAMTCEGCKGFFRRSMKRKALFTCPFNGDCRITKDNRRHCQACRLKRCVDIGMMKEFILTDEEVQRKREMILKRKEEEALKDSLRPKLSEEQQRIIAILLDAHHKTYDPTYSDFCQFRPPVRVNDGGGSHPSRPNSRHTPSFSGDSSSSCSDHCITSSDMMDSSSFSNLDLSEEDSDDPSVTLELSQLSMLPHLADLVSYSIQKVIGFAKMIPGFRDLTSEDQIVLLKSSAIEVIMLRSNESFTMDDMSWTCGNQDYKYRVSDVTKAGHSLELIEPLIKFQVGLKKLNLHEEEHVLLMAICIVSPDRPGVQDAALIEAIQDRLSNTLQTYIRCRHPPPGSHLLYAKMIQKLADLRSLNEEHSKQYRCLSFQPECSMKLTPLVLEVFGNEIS
Chain of Peroxisome proliferator-activated receptor delta (Homo sapiens) (Q03181 whole entry, looked up): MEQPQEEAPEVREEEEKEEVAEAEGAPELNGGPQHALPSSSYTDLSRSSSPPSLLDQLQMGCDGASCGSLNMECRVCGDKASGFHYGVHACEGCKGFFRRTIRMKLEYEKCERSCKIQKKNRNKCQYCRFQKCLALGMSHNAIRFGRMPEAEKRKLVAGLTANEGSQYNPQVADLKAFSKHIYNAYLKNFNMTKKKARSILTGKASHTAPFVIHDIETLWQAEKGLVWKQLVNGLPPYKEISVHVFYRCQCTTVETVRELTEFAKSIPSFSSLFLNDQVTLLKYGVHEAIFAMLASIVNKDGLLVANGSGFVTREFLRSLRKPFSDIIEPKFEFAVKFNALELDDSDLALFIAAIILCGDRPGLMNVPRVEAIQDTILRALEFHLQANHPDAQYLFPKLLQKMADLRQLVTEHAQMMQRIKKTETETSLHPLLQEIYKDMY
Chain of Bile acid receptor (Homo sapiens) (Q96RI1 whole entry, looked up): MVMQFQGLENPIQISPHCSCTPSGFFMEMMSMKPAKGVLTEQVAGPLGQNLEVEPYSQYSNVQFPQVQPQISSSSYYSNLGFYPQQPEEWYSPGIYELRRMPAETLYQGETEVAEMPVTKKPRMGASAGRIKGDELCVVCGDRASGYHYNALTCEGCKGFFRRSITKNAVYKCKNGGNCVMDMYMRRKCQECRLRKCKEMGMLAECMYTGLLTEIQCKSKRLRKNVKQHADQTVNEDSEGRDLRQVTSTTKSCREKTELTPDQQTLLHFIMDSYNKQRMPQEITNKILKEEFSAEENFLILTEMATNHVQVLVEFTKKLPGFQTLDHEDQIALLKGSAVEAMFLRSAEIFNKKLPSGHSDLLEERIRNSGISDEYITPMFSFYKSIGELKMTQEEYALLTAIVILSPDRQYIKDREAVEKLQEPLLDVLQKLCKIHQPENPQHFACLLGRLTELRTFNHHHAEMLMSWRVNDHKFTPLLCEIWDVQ
Chain of Cytochrome P450 3A4 (Homo sapiens) (P08684 whole entry, looked up): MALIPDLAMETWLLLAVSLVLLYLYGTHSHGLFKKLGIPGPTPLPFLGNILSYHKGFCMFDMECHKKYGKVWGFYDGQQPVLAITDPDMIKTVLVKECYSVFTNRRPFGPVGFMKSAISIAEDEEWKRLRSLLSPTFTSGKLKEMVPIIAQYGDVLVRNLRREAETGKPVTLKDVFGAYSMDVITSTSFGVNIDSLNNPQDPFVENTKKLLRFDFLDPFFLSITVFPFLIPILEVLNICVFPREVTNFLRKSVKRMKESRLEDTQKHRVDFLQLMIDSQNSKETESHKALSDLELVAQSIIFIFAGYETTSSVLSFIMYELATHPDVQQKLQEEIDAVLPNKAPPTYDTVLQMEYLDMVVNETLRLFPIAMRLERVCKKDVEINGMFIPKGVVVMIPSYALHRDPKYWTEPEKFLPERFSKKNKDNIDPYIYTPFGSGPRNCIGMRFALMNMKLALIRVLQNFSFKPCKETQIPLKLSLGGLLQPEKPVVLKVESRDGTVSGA
Chain of Androgen receptor (Homo sapiens) (P10275 whole entry, looked up): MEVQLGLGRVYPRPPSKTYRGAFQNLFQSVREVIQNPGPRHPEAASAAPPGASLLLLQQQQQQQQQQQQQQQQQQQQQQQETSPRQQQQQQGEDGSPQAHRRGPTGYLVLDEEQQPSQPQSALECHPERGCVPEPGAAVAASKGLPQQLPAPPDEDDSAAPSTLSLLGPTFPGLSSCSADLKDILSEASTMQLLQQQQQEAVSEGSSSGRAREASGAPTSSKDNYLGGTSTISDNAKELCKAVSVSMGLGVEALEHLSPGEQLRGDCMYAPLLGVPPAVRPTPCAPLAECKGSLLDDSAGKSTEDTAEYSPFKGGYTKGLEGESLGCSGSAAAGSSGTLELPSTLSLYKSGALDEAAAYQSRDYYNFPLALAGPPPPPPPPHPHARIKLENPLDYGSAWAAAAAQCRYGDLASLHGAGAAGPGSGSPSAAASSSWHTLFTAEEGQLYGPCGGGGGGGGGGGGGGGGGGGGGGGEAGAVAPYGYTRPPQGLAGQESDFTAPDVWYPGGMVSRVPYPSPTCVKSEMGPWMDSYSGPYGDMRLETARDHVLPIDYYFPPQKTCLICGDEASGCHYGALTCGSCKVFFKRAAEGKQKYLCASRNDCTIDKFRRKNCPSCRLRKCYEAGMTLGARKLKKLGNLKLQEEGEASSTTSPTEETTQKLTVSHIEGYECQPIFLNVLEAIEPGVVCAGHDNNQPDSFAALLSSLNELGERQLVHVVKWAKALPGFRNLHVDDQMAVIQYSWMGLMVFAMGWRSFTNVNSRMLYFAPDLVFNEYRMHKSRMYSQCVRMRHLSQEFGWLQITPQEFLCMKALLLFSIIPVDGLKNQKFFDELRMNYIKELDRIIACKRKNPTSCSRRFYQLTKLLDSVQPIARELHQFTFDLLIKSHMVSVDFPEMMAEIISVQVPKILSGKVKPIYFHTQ

Take `COC(=O)c1ccccc1S(=O)(=O)NC(=O)N(C)c1nc(C)nc(OC)n1`: the Potency entry in experiment [1], in experiment [3], in experiment [5] and in experiment [6] was “inactive” in each case. In addition, the activation in experiment [2] was 1.44% (inactive); in [7], -0.341% (inactive). In addition, the max response in experiment [4] was -42.2%. Further, the result in experiment [8] was inactive.

In the case of `CC(C)(c1ccccc1)c1cc(-n2nc3ccccc3n2)c(O)c(C(C)(C)c2ccccc2)c1`, the activation in experiment [9] was -6.85% (inactive); in [7], 0.903% (inactive). Further, the Potency entry in [3] and in experiment [5] was “inactive” each time. Also, the max response in [4] is 10.7%. Further, the Potency in experiment [6] is 61.1 µM (active). The compound was called inactive in [8].

For the compound `Cc1c(COC(=O)C2C(/C=C(\Cl)C(F)(F)F)C2(C)C)cccc1-c1ccccc1` (stereo not drawn), the Potency result in [1] and in experiment [5] was “inactive” in each case. Also, the activation in [2] was 2.08% (inactive); in [7], 1.42% (inactive). Besides, the max response in [4] was 11.3%. Further, the compound was called inactive in experiment [10].

On to `COP(=S)(OC)Oc1nc(Cl)c(Cl)cc1Cl`, for which the Potency entry in experiment [1] and in experiment [3] was “inactive” throughout. The activation in [2] is 0.351% (inactive); in experiment [9] it was 1.34% (inactive). For the same compound, the Potency in experiment [6] is 27.3 µM (active). Also, the call in experiment [8] was inactive.

As to `CC1(c2ccc(Oc3ccccc3)cc2)OC(=O)N(Nc2ccccc2)C1=O` (stereo not drawn), the Potency in [1] was 35.5 µM (active).

Turning to `c1cc(OCC2CO2)cc(OCC2CO2)c1` (stereo not drawn), the Potency in experiment [11] is 15.8 µM (active); in [13] it was 31.6 µM (active); in [14], 31.6 µM (active); in experiment [15], 25.1 µM (active); in [16], 39.8 µM (active); in experiment [17], 25.1 µM (active). In addition, the Potency in experiment [18] was 39.8 µM (active); in [6], 29.8 µM (active). The Potency entry in experiment [12], in experiment [20], in experiment [3] and in experiment [5] was “inactive” each time. Besides, the activation in experiment [19] is -20.7% (inactive); in [2], 0.408% (inactive). Further, in [4], the max response worked out at 21.9%.

Regarding `CC(=O)[C@H]1[C@H](C#N)C[C@H]2[C@@H]3CC=C4C[C@@H](O)CC[C@]4(C)[C@H]3CC[C@@]21C`, the activation in experiment [2] was -2.16% (inactive) and -0.929% (inactive). In addition, the compound was classed as inactive in experiment [10].

For the compound `Cn1cc(-c2ccccc2)c(=O)c(-c2cccc(C(F)(F)F)c2)c1`, the activation is -15.3% (inactive) in experiment [9] and -0.874% (inactive) in experiment [7]. Also, the Potency result in experiment [3] and in experiment [5] was “inactive” throughout. For the same compound, in [4], the max response is 16.9%.

On to `CS(=O)(=O)c1cc(C(F)(F)F)ccc1C(=O)c1cnoc1C1CC1`, for which the activation in experiment [9] was 11.4% (inactive); in experiment [7], 0.439% (inactive). The max response in experiment [4] was 51.3%. In addition, the Potency entry in [5] is “inactive”. In addition, the compound was classed as inactive in experiment [10].

Regarding `CCCCC(CC)CO[N+](=O)[O-]` (stereo not drawn), the Potency result in [3] and in [5] was “inactive” in each case. Also, the max response in experiment [4] is -28%. Also, the result in experiment [10] and in [8] was inactive.

In the case of `COc1cc(Cl)c(OC)cc1Cl`, the activation in experiment [9] is -1.33% (inactive); in experiment [7] it was -1.99% (inactive). Further, in experiment [3], the Potency result is “inactive”. Besides, the outcome in [10] was inactive.

Regarding `CC(Oc1ccc(Cl)cc1Cl)C(=O)O` (stereo not drawn), the activation is -0.107% (inactive) in [2] and -1.28% (inactive) in experiment [7]. Besides, the Potency result in experiment [3] was “inactive”. In addition, the outcome in [10] and in experiment [8] was inactive.

Regarding `CCOP(=S)(OCC)Oc1ccc(S(C)=O)cc1` (stereo not drawn), the max response in [4] was -64.2%. The Potency entry in experiment [5] is “inactive”. In addition, in [10], the result was inactive.

In the case of `CCc1ccc(C(=O)NN(C(=O)c2cc(C)cc(C)c2)C(C)(C)C)cc1`, the Potency in experiment [11] was 3.98 µM (active). In addition, the Potency result in [12] and in experiment [3] was “inactive” throughout. Besides, the activation was -6.89% (inactive) in [9] and -3.3% (inactive) in experiment [7]. Further, the call in [10] was inactive.

(Values after PubChem BioAssay (NCATS).)
